Measured values: PubChem BioAssay (EPA / NIEHS)
Records with an inconclusive call do not appear. Calls of active or inactive are those of the source. Rule for the calls, unless noted: active = hit-call score of the fitted dose curve at least 0.9, where 1 is the maximum; inactive = score below 0.9.

Assays:
[1] = system: DIO1 (gene 1733); assay: CCTE_GLTED_hDIO1: CCTE's human Deiodinase 1 (DIO1) Inhibition Assay, Great Lakes Toxicology and Ecology Division (GLTED) Lab (AID 2283987; active = hit-call score of the fitted dose curve at least 0.9, where 1 is the maximum;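 note: isolated human DIO1 enzyme in a cell-free setup rather than cells; enzyme activity read as free iodide liberated from substrate via Sandell-Kolthoff colorimetry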)
Description: CCTE_GLTED_hDIO1 is a cell-free, single-readout assay designed to test the inhibitory activity of chemicals toward human iodothyronine Deiodinase type 1 (DIO1) enzyme. Enzyme is incubated in presence of test chemical for 3 hours during which uninhibited enzyme liberates free iodide from substrate. Free iodide is measured in a second step using the Sandell-Kolthoff method.CCTE_GLTED_hDIO1 is the assay component measured from the CCTE_GLTED_hDIO1 assay. It is designed to make measurements of enzyme activity, a form of enzyme reporter, as detected with absorbance signals by spectrophotometry.Data from the assay component CCTE_GLTED_hDIO1 was analyzed into 1 assay endpoint. This assay endpoint, CCTE_GLTED_hDIO1, was analyzed in the positive analysis fitting direction relative to DMSO as the negative control and baseline of activity. Using a type of enzyme reporter, loss-of-signal activity can be used to understand changes in the enzymatic activity as they relate to the gene DIO1. Furthermore, this assay endpoint can be referred to as a primary readout, because the performed assay has only produced 1 assay endpoint. To generalize the intended target to other relatable targets, this assay endpoint is annotated to the 'deiodinase' intended target family, where the subfamily is 'deiodinase Type 1'.
[…] assay, developed at Great Lakes Toxicology and Ecology Division (GLTED) within the EPA's Center for Computational Toxicology and Exposure (CCTE), is designed to test the chemicals' ability to inhibit DIO1. Assay is based on iodide release measured by the Sandell-Kolthoff method and is run in 96-well plate format with assay plates run in triplicate (n=3). The method used for the deiodinase assay was largely based on Renko et al. (2012, 2015). These works describe the utilization of the SK reaction to measure deiodinase-liberated iodide in a 96-well-plate format. The SK reaction is based on the reduction of the yellow-colored cerium IV to the non-colored cerium III by arsenic, with the rate of this reaction increased in the presence of iodide in a concentration-dependent manner (Sandell and Kolthoff, 1937). Iodinated test chemicals can interfere as competitive inhibitors, or if the stock chemical has contaminating free-iodide present. Other chemicals, e.g.: nitrite, iron, and thiocyanate can interfere with the Sandell-Kolthoff reaction (see Sandell and Kolthoff, 1937).

[2] = target: Nucleoli Translocation, AR (gene 367) (UniProt P10275); assay: UPITT_HCI_U2OS_AR_TIF2_Nucleoli_Antagonist: University of Pittsburgh U2OS Androgen Receptor-Transcriptional Intermediary Factor 2 (AR-TIF2) Antagonism High Content Imaging Assay for Nucleoli Translocation (AID 2283997; active = hit-call score of the fitted dose curve at least 0.9, where 1 is the maximum)
In short: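 Measured quantity was AR-RFP fluorescence localized to nucleoli in engineered U2OS cells also bearing TIF2-GFP, acquired on automated high-content imagers. Primary testing used 20 uM compound; actives were confirmed in triplicate wells.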

[3] = target: Ratio of Nucleoli Translocation and Cytoplasm, AR (gene 367) (UniProt P10275); assay: UPITT_HCI_U2OS_AR_TIF2_Nucleoli_Cytoplasm_Ratio_Agonist: University of Pittsburgh U2OS Androgen Receptor-Transcriptional Intermediary Factor 2 (AR-TIF2) Agonism High Content Imaging Assay for Ratio of Nucleoli Translocation and Cytoplasm (AID 2284000; active = hit-call score of the fitted dose curve at least 0.9, where 1 is the maximum;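 note: hits raise the red nucleolar to cytoplasm ratio above vehicle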)
In short: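 Read-out first: nucleolar-to-cytoplasm ratio of red (AR-RFP) signal, quantified by high-content imaging in U2OS cells co-expressing TIF2-GFP. Activity is scored as signal increase over DMSO. Single-point screening used 20 uM final (0.2% DMSO).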

[4] = CCTE_Harrill_HTTr_Viability_MCF7: CCTE's 6-hour Cell Viability Assessment for the High-Throughput Transcriptomics (HTTr) Platform, in MCF-7 cells cultured in DMEM + 10% fetal bovine serum, Harrill Lab (AID 2284010)
In short: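 MCF-7 cells in DMEM + 10% FBS, 384-well, exposed 6 h to an eight-point dilution series. Membrane integrity scored by high-content imaging of propidium iodide exclusion; bidirectional fit versus DMSO.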

[5] = CCTE_Harrill_HTTr_Apoptosis_MCF7: CCTE's 6-hour Apoptosis Assessment for the High-Throughput Transcriptomics (HTTr) Platform, in MCF-7 cells cultured in DMEM + 10% fetal bovine serum, Harrill Lab (AID 2284011)
In short: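 Cells are dosed with test chemicals at eight concentrations and imaged 6 hours later for caspase-3/7 activity using a green fluorogenic detection reagent. Activity is fitted in both directions against DMSO controls.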

[6] = target: Nucleoli Translocation, AR (gene 367) (UniProt P10275); assay: UPITT_HCI_U2OS_AR_TIF2_Nucleoli_Agonist: University of Pittsburgh U2OS Androgen Receptor-Transcriptional Intermediary Factor 2 (AR-TIF2) Agonism High Content Imaging Assay for Nucleoli Translocation (AID 2283998; active = hit-call score of the fitted dose curve at least 0.9, where 1 is the maximum)
In short: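 Red-tagged human androgen receptor co-expressed with GFP-tagged TIF2 serves as the binding reporter. Primary testing used 20 uM final (0.2% DMSO); follow-up dose response covered 0.195 to 50 uM final (0.5% DMSO).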

[7] = target: Ratio of Nucleoli Translocation and Cytoplasm, AR (gene 367) (UniProt P10275); assay: UPITT_HCI_U2OS_AR_TIF2_Nucleoli_Cytoplasm_Ratio_Antagonist: University of Pittsburgh U2OS Androgen Receptor-Transcriptional Intermediary Factor 2 (AR-TIF2) Antagonism High Content Imaging Assay for Ratio of Nucleoli Translocation and Cytoplasm (AID 2283999; active = hit-call score of the fitted dose curve at least 0.9, where 1 is the maximum;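 note: antagonists lower the DHT-driven ratio of nucleolar to cytoplasmic red signal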)
In short: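 U2OS cells co-expressing RFP-tagged human AR and GFP-tagged TIF2, antagonist mode with DHT as baseline. Nucleolar-to-cytoplasmic red fluorescence ratio imaged by high-content microscopy; final compound 20 uM (0.2% DMSO) primary, 0.195–50 uM (0.5% DMSO) concentration-response.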

[8] = CCTE_Shafer_MEA_acute_spike_number: CCTE's Neural Acute Assay for Total Number of Spikes, Shafer Lab (AID 2284008);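 for AC50: curve fitted for decrease in spike count so AC50 reflects inhibitors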
In short: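 Cortical neurons from rat, matured to DIV 13 or 15 on microelectrode arrays, are recorded at 37 C before and during 40-min exposure to 0.03-40 uM compound. Wells need >/= 10 active electrodes.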

[9] = CCTE_Shafer_MEA_acute_burst_number: CCTE's Neural Acute Assay for Single-Electrode Bursts, Shafer Lab (AID 2284013)
In short: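 Spontaneous network activity of primary rat cortical neurons was recorded extracellularly on microelectrode arrays at 37 C, with 40-min periods before and during exposure to 0.03-40 uM compound on DIV 13 or 15.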

[10] = CCTE_Harrill_HTTr_CellCount_MCF7: CCTE's Cell Proliferation Assessment for the High-Throughput Transcriptomics (HTTr) Platform, Harrill Lab (AID 2284012; active = hit-call score of the fitted dose curve at least 0.9, where 1 is the maximum;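 note: cells exposed to compound for six hours; intended direction is loss of nuclei count meaning fewer cells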)
In short: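 MCF7 cells exposed 6 hours to an eight-point dilution series; Hoechst-stained nuclei counted by high-content imaging. Bidirectional curve fitting against DMSO baseline.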

Sequence of Nucleoli Translocation, AR (gene 367) (P10275 whole entry, looked up): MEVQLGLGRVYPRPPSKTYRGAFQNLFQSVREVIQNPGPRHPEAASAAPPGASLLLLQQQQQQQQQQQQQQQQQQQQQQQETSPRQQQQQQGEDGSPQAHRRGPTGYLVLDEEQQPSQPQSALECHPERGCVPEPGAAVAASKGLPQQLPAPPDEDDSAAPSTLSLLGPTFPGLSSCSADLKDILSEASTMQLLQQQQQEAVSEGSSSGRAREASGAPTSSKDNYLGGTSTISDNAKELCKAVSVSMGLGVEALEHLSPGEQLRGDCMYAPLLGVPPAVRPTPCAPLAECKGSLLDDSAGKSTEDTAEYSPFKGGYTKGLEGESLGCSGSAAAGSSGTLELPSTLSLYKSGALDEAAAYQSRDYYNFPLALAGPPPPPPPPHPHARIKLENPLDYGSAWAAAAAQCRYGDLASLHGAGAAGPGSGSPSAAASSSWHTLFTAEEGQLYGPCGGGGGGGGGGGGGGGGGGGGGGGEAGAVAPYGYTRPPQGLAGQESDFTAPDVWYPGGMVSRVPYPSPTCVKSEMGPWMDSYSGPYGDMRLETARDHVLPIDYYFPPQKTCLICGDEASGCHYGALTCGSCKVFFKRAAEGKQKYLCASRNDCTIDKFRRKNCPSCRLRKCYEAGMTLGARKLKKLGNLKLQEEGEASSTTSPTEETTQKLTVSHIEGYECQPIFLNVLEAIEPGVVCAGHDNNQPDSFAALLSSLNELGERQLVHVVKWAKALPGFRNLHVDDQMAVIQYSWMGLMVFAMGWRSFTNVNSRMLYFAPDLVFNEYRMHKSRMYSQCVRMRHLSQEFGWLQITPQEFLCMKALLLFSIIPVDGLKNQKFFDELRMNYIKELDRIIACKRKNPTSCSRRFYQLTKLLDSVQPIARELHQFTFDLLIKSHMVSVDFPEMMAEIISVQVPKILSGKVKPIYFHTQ
Sequence of Ratio of Nucleoli Translocation and Cytoplasm, AR (gene 367) (P10275 whole entry, looked up): as above

SMILES: CCCCCCCCCC=CCC1CC(=O)OC1=O (configuration not stated)
- AC50 [1]: 31.9 µM (active)
- outcome [2]: inactive
- outcome [3]: inactive
- outcome [4]: inactive
- outcome [5]: inactive

SMILES: O=C(O)C(F)(F)OC(F)(F)C(F)(F)OC(F)(F)C(F)(F)OC(F)(F)C(F)(F)C(F)(F)C(F)(F)F
- AC50 [1]: 24.6 µM (active)

SMILES: CCCCCc1ccc(O)cc1
- AC50 [2]: 31.9 µM (active)
- AC50 [6]: 39.1 µM (active)
- AC50 [7]: 86.1 µM (active)
- outcome [3]: inactive

SMILES: O=C(NCc1ncc(C(F)(F)F)cc1Cl)c1c(Cl)cccc1Cl
- outcome [2]: inactive
- outcome [6]: inactive
- outcome [7]: inactive
- outcome [3]: inactive
- outcome [4]: inactive
- outcome [5]: inactive

SMILES: CC(C)(c1ccc(Oc2ccc(N)cc2)cc1)c1ccc(Oc2ccc(N)cc2)cc1
- outcome [4]: inactive
- outcome [5]: inactive

SMILES: CC(C)[C@@H]1CC[C@@H](C)C[C@H]1O
- outcome [2]: inactive
- outcome [6]: inactive
- outcome [4]: inactive
- outcome [5]: inactive

SMILES: OCC(CO)(CBr)CBr
- outcome [8]: inactive
- outcome [4]: inactive
- outcome [5]: inactive
- outcome [9]: inactive

SMILES: N=C(N)c1ccc(OCCCCCOc2ccc(C(=N)N)cc2)cc1
- outcome [8]: inactive
- outcome [4]: inactive
- outcome [5]: inactive
- outcome [9]: inactive

SMILES: CN(Cc1cnc2nc(N)nc(N)c2n1)c1ccc(C(=O)N[C@@H](CCC(=O)O)C(=O)O)cc1
- outcome [2]: inactive
- outcome [6]: inactive
- outcome [3]: inactive
- outcome [4]: inactive
- outcome [5]: inactive

SMILES: NC(=NCCCCCCN=C(N)/N=C(\N)Nc1ccc(Cl)cc1)/N=C(\N)Nc1ccc(Cl)cc1
- AC50 [1]: 21.3 µM (active)
- AC50 [2]: 16.5 µM (active)
- outcome [6]: inactive
- AC50 [7]: 11.6 µM (active)
- outcome [3]: inactive
- AC50 [4]: 70 µM (active)
- outcome [5]: inactive

SMILES: O=C1NS(=O)(=O)c2ccccc21
- AC50 [8]: 0.00978 µM (active)
- outcome [4]: inactive
- outcome [5]: inactive
- outcome [10]: inactive
- AC50 [9]: 0.003 µM (active)

SMILES: Cc1ccc(N=Nc2c(O)ccc3ccccc23)c(C)c1
- outcome [4]: inactive
- outcome [5]: inactive

SMILES: CCCCc1ccc2ccccc2c1S(=O)(=O)O
- outcome [6]: inactive
- outcome [7]: inactive
- outcome [3]: inactive

SMILES: CCCCCCCCCCCCCCC
- outcome [4]: inactive
- outcome [5]: inactive

SMILES: CC(O)COc1ccccc1 (configuration not stated)
- outcome [2]: inactive
- outcome [6]: inactive
- outcome [7]: inactive
- outcome [3]: inactive
- outcome [4]: inactive
- outcome [5]: inactive

SMILES: O=P(O)(O)CCC(F)(F)C(F)(F)C(F)(F)C(F)(F)C(F)(F)C(F)(F)C(F)(F)C(F)(F)F
- AC50 [1]: 182 µM (active)

SMILES: CCCCc1oc2ccccc2c1C(=O)c1cc(I)c(OCCN(CC)CC)c(I)c1
- AC50 [8]: 8.91 µM (active)
- outcome [4]: inactive
- outcome [5]: inactive
- outcome [9]: inactive

SMILES: COc1cc([N+](=O)[O-])ccc1N
- outcome [2]: inactive
- outcome [7]: inactive
- outcome [3]: inactive

SMILES: CCCCCCc1ccc(N)cc1
- outcome [2]: inactive
- outcome [6]: inactive
- outcome [7]: inactive
- AC50 [3]: 78.4 µM (active)

SMILES: CC1COCc2cc3c(cc21)C(C)(C)C(C)C3(C)C (configuration not stated)
- AC50 [2]: 9.92 µM (active)
- outcome [7]: inactive
- outcome [4]: inactive
- outcome [5]: inactive

SMILES: CN(C)CCOC(c1ccccc1)c1ccccc1
- outcome [2]: inactive
- outcome [6]: inactive
- outcome [3]: inactive
- AC50 [8]: 4.98 µM (active)
- outcome [4]: inactive
- outcome [5]: inactive
- AC50 [9]: 3.11 µM (active)

SMILES: O=C(O)C(=O)O
- outcome [4]: inactive
- outcome [5]: inactive

SMILES: CCCCCCC(C)(C)C(=O)O
- outcome [2]: inactive
- outcome [6]: inactive
- outcome [7]: inactive
- outcome [3]: inactive

SMILES: Cc1cc(C(=C2C=CC(=Nc3ccc(S(=O)(=O)O)cc3)C=C2)c2ccc(Nc3ccc(S(=O)(=O)O)cc3)cc2)cc(S(=O)(=O)O)c1N
- outcome [2]: inactive
- outcome [7]: inactive
- outcome [3]: inactive

SMILES: CCCCCCCCCCCC
- AC50 [1]: 84.4 µM (active)
- outcome [8]: inactive
- outcome [4]: inactive
- outcome [5]: inactive
- outcome [10]: inactive
- outcome [9]: inactive

SMILES: CC(=O)Nc1ccc(O)cc1
- outcome [2]: inactive
- outcome [8]: inactive
- outcome [4]: inactive
- outcome [5]: inactive
- outcome [9]: inactive

SMILES: O=C(CCCN1CCC(O)(c2ccc(Cl)cc2)CC1)c1ccc(F)cc1
- AC50 [8]: 1.7 µM (active)
- outcome [4]: inactive
- outcome [5]: inactive
- outcome [9]: inactive

SMILES: CCC(C)c1ccccc1O (configuration not stated)
- AC50 [8]: 2.06 µM (active)
- outcome [4]: inactive
- outcome [5]: inactive
- outcome [10]: inactive
- AC50 [9]: 2.44 µM (active)
